Screens: PubChem BioAssay, National Center for Advancing Translational Sciences (NCATS)
Many of the other results were omitted from the sample, so hits are more common in it than they were.
FH mod: Identification of activators of human fumarate hydratase by quantitative high-throughput screening; actives 0.22% (n = 54,000); AID 1347055, 2019; FH coupled MDH/diaphorase resazurin fluorescence, 15 min; Potency, µM (titrated, usually from 79.9 µM), without a hit: at the highest dose activity change, negative = inhibition, usual class: inhibitors; Fumarate hydratase, mitochondrial (Homo sapiens), P07954; also: potency is read from the fitted curve at half-maximal effect; % is scaled to controls: 0 for no effect and ±100 for the full control effect; the screen sought activators but most active calls are inhibition curves; nearly all actives have a fitted effect of over 45% in size
OvCa metastasis: inhibitors of ovarian cancer cell adhesion and invasion in omental model | AID 1963576 | Potency, µM (highest dose often 45.8 µM), without a hit: top-dose activity change, negative = inhibition, actives largely listed as inhibitors | actives 0.1% (n = 46,000) | SKOV3ip1-GFP adhesion/invasion on 3D omental model, fluorescence;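 also: potency is read from the fitted curve at half-maximal effect; plate controls were DMSO wells for no effect and tomatine positive control wells for full effect; nearly all actives have a fitted effect of over 65% in size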
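Adhesion/invasion was scored as fixed GFP-labeled SKOV3ip1 cell counts (488/509 nm), normalized to DMSO and tomatine controls. Cancer cells in serum-free medium, with four compound doses (0.36-46 umol/L), sat 2 hr at RT then 16 hr at 37 C on a 48 hr fibroblast/mesothelial/ECM culture.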
p53null 39C tox: selectivity test: cytotoxicity in p53 null cells, nonpermissive temperature; H1299 p53-null (neo) cells, 39C, ATPlite viability, 24 h; Potency, µM (doses to about 46.1 µM), for inactives: top-dose activity, negative = cell killing, actives largely listed as cytotoxic; actives 0.97% (n = 55,000); AID 904;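 also: potency is read from the fitted curve at half-maximal effect; 0% = DMSO only and -100% = full killing by 100 µM tamoxifen; nearly all actives have a fitted effect of over 50% in size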
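H1299 lung cancer cells, p53-null (H1299-neo) or expressing p53 A138V (H1299-p53A138V), were plated overnight at 37C, then exposed to compounds at up to 46 uM for 24 hr at 39C. Viability was read by ATP-based luminescence.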
NTMT1 inh: NTMT1 methyltransferase inhibition; Q9BV86; AID 1645870; Potency, µM (series often up to 114 µM), without a hit: top-dose activity change, negative = inhibition, usual class: inhibitors; NTMT1 MTase-Glo SAH luminescence, purified enzyme; actives 2.5% (n = 59,000);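 also: potency is read from the fitted curve at half-maximal effect; plate controls were DMSO vehicle for no effect and no enzyme for full effect; nearly all actives have a fitted effect of over 65% in size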
Target sequence (Q9BV86 whole entry, looked up): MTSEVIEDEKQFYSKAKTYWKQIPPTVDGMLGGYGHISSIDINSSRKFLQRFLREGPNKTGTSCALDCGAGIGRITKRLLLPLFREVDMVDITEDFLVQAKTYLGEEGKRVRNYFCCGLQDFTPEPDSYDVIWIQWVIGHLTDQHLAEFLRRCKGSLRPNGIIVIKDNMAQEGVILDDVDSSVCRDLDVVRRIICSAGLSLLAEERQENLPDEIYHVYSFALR
p53null 32C tox: selectivity test: cytotoxicity in p53 null cells, permissive temperature | H1299-neo p53 null cells, ATP luminescence, 24 h, 32C | Potency, µM (top dose mostly 46.1 µM), for inactives: at the highest dose activity change, negative = cytotoxicity, usual class: cytotoxic | actives 0.62% (n = 55,000) | AID 903;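 also: potency is read from the fitted curve at half-maximal effect; 0% = DMSO only and -100% = full killing by 100 µM tamoxifen; nearly all actives have a fitted effect of over 55% in size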
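Cytotoxicity: H1299-neo (no p53), 32C, 24 h treatment. Concentrations up to 46 uM. Readout cellular ATP, luminescence. Normalization to DMSO basal and tamoxifen 100 uM maximal kill.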
Sfp qHTS opt: Sfp PPTase inhibition, chemistry optimization; shares compounds with NTMT1 inh; purified Sfp PPTase enzyme activity, qHTS; Potency, µM (doses to about 114 µM), for inactives: at the highest dose activity change, negative = inhibition, actives largely listed as inhibitors; actives 78% (n = 230); AID 540350
HM489 growth: B. subtilis HM489 growth inhibition; shares compounds with NTMT1 inh; B. subtilis HM489 (acpS-) growth, BacTiter-Glo, 5 h; Potency, µM (top dose mostly 114 µM), for inactives: top-dose activity change, negative = inhibition, actives largely listed as inhibitors; actives 50% (n = 220)
Sfp gel opt: inhibitors of Bacillus subtilis Sfp PPTase, gel-based followup; shares compounds with NTMT1 inh; Potency, µM (titrated, usually from 250 µM), for inactives: top-dose activity change, negative = inhibition, usual class: inhibitors; purified Sfp PPTase, gel-based product detection; AID 540355; actives 54% (n = 220)
Sfp gel: inhibits B. subtilis Sfp PPTase in gel-based assay; shares compounds with NTMT1 inh; purified Sfp PPTase, gel-based product detection; Potency, µM (series often up to 250 µM), for the others: at the highest dose activity change, negative = inhibition, actives largely listed as inhibitors; actives 90% (n = 45)
Sfp SAR2: inhibits B. subtilis Sfp PPTase in second SAR round; AID 602370; shares compounds with NTMT1 inh; Potency, µM (highest dose often 57.1 µM), without a hit: top-dose activity change, negative = inhibition, hits mostly inhibitors; actives 87% (n = 230); purified Sfp enzyme, PPTase activity, qHTS
hGST A1-1 inh: counter-screen for Sfp PPTase inhibitors: hGST A1-1 inhibition; 55 tested, under 10 active; Potency, µM (highest dose often 114 µM), without a hit: at the top dose activity change, negative = inhibition, usual class: inhibitors; shares compounds with NTMT1 inh; hGST A1-1 enzyme activity counter-screen, qHTS
HSD17B4 inh: HSD17B4 (human) inhibition, HPGD counter-screen | shares compounds with NTMT1 inh | purified HSD17B4, estradiol/NAD+, NADH fluorescence | Potency, µM (highest dose often 57.1 µM), for inactives: at the highest dose activity change, negative = inhibition, most hits filed as inhibitors | actives 10% (n = 230) | AID 743187
ALDH1A1 counter: counter-screen for HPGD inhibitors: human ALDH1A1 inhibition; AID 743195; shares compounds with NTMT1 inh; actives 93% (n = 230); recombinant ALDH1A1, NADH fluorescence, propionaldehyde/NAD+; Potency, µM (top dose mostly 57.1 µM), for the others: at the top dose activity change, negative = inhibition, actives largely listed as inhibitors
Target sequence (P00352 whole entry, looked up): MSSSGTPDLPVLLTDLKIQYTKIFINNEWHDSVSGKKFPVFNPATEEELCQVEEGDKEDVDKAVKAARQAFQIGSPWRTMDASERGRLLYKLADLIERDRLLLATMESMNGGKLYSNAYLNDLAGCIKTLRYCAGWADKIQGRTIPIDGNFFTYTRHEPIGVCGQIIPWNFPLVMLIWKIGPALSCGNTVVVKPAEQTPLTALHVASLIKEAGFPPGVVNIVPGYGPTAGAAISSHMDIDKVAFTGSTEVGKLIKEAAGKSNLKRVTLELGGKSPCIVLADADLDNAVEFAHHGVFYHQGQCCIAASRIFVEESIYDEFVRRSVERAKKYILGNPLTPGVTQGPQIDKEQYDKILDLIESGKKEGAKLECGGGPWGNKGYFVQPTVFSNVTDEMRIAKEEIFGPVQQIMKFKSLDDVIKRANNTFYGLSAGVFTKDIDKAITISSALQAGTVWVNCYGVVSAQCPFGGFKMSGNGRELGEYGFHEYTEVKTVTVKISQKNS
* = called active by the depositor; i = inactive; ? = inconclusive; / = not tested or not shown; ! = not active in a repeat; [ ] = dose if it differs, or a comment. Calls follow the shape of the dose curve; as a rule, active = well fitted curve in the direction sought with a large enough effect; inconclusive = small, poorly fitted or top-dose-only effect, or another doubt; inactive = no such curve, though single readings can be large; an effect the other way counts as inactive or inconclusive.

SMILES	FH mod	OvCa metastasis	p53null 39C tox	NTMT1 inh	p53null 32C tox	Sfp qHTS opt	HM489 growth	Sfp gel opt	Sfp SAR2	HSD17B4 inh	ALDH1A1 counter	others
Cc1cc(C)nc(NC(=S)N2CCN(c3ccc4cn(C)nc4c3)CC2)c1	/	/	/	?	/	13µM*	12%	-68%	11µM*	?	22µM*
Cc1ccnc(C(=S)N2CCN(c3cccc(C(F)(F)F)c3)CC2)c1	/	/	/	-2%	/	?	?	6%	?	-7%	17µM*
OCc1ccnc(NC(=S)N2CCN(c3cccc(C(F)(F)F)c3)CC2)c1	/	/	/	-1%	/	59µM*	53µM*	37%	32µM*	-21%	24µM*
Cc1ccnc(N=C(N)N2CCN(c3cccc(C(F)(F)F)c3)CC2)c1	/	/	/	/	/	?	?	1%	36µM*	/	/	Sfp gel=1%;hGST A1-1 inh=?
CC(C)c1ccc(-n2ncc3c(=O)n(CC(=O)Nc4cc(F)ccc4Cl)cnc32)cc1	/	/	/	0%[57.5 µM]	/	/	/	/	/	/	/
O=C(NCc1nc2ccccc2c(=O)n1-c1ccc(F)cc1)Nc1ccc(Cl)c(C(F)(F)F)c1	-15%	/	/	4%[57.5 µM]	/	/	/	/	/	/	/
N#C/C(=C\c1ccc(Sc2ccc(Cl)cc2)o1)c1nc2ccccc2[nH]1	/	/	/	/	-14%	/	/	/	/	/	/
CC1(C)C(=O)N2c3ccccc3[C@]3(CC(n4cnc5ccccc5c4=O)C(=O)O3)[C@H]2N1O (some centres undefined)	-3%[53.3 µM]	/	/	6%[29.8 µM]	/	/	/	/	/	/	/
Cc1ccnc(NC(=S)N2CCCN(c3cccc(C(F)(F)F)c3)CC2)c1	/	/	/	?	/	4.7µM*	7.4µM*	1.3µM*	1.6µM*	-9%	1.7µM*	Sfp gel=1.9µM*;hGST A1-1 inh=?
CN(C)c1ccc2nc(NC(=S)N3CCN(c4cccc(C(F)(F)F)c4)CC3)sc2c1	/	/	/	13%[57.5 µM]	/	?	?	20µM*	10µM*	?	9.6µM*
Cn1cnc(S(=O)(=O)N2CCC(C(=O)N3CCN(c4cccc(C(F)(F)F)c4)CC3)CC2)c1	-21%	3%	14%	-5%	0%	/	/	/	/	/	/
C=CC(=O)N1C[C@H](Nc2ncnc3[nH]ccc23)CC[C@@H]1C	/	/	/	10%	/	/	/	/	/	/	/
Cc1cc(C)nc(NC(=S)N2CCN(c3ccc(NS(C)(=O)=O)nn3)CC2)c1	/	/	/	-26%[57.5 µM]	/	?	0%	?	4.6µM*	-21%	24µM*
CCN1CCN(C(=S)c2ccc(O)cc2)CC1	/	/	/	-21%	/	19µM*	-26%	?	18µM*	-18%	?
FC(F)(F)c1cccc(N2CCN(C(=S)Nc3ccccn3)CC2)c1	/	/	/	/	/	2.4µM*	37µM*	25µM*	0.91µM*	-27%	7.6µM*
COc1ccc(-c2cc(C(=O)Oc3ccc(C)c(C)c3)c3ccccc3n2)cc1	3%	i	2%	4%	-17%	/	/	/	/	/	/
O=C(Nc1ccn[nH]1)c1c(F)cccc1F	3%	/	/	18%[57.5 µM]	/	/	/	/	/	/	/
FC(F)(F)c1cccc(N2CCN(C(=S)Nc3cc(C(F)(F)F)ccn3)CC2)c1	/	/	/	?	/	5.1µM*	7.4µM*	?	?	-12%	19µM*	Sfp gel=-5%;hGST A1-1 inh=?
COc1cc(NC(=S)N2CCN(c3cccc(C(F)(F)F)c3)CC2)nc2ccccc12	/	/	/	?	/	1.9µM*	47µM*	0.79µM*	0.65µM*	-57%	5.4µM*
Cc1oc2c(c(C)cc3oc(=O)c(CC(=O)NCc4ccccc4)c(C)c32)c1C	2%	7%	-22%	-15%	-1%	/	/	/	/	/	/
COc1cccc(NC(=S)N2CCN(c3ccc(Cl)c(Cl)c3)CC2)n1	/	/	/	/	/	?	30%	95µM*	8.1µM*	?	6.1µM*	Sfp gel=107µM*;hGST A1-1 inh=?
COc1cccc(NC(=S)N2CCN(c3ncc(C(F)(F)F)cc3Cl)CC2)n1	/	/	/	?	/	?	12%	5%	4.6µM*	-13%	1.1µM*
COc1ccc(-n2cnc3cc(C(=O)N4CCCCC4)ccc32)cc1	/	/	/	?	/	/	/	/	/	-21%	1.4µM*
